Activity calls are given as the source filed them. Unless noted, no rule for the calls is given here.
Columns and labels:
[1] = tested on: Wnt5a (protein binding on small-molecule microarray); test: small molecules binding Wnt5a protein – biophysical, small-molecule microarray, 635/667 nm fluorescence, primary screen (AID 1142); details: 635 nm fluorescence, higher = more signal;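 also: fluorescence read at 667 nm with signal to noise per printed feature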
[2] = ATP-based viability of Huh7 replicon cells – cell-based, CellTiter-Glo luminescence, basal, 48 h, cytotoxicity control for HCV replication inhibitor project, primary screen (AID 1143); details: higher = more signal, called active from +8 up or from −8 down;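 also: Huh7 hepatoma cells carrying a hepatitis C replication reporter with no stimulus; test concentration not given here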
[3] = Pseudomonas biofilm growth suppression – PAO1 strain, BacTiter-Glo luminescence, LB-PBS, primary screen (AID 1144); details: P. aeruginosa PAO1 biofilm, 12 h, higher = more signal
[4] = basal CRE-LacZ reporter activity in PC12 – cell-based, unstimulated, primary screen (AID 1145); details: no forskolin, luminescence, 4.5 h, higher = more signal, called active from +8 up or from −8 down
[5] = forskolin-driven CRE-LacZ activity in PC12 – cell-based, CRE-LacZ reporter, forskolin-stimulated, primary screen (AID 1146); details: luminescence, 4.5 h, higher = more signal, called active from +8 up or from −8 down;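 also: PC12 cells with 6xCRE LacZ reporter stimulated by forskolin 10 µM; beta-galactosidase reporter signal reflecting CREB driven transcription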
[6] = biological target: Streptavidin (Streptomyces avidinii) (UniProt P22629); test: compounds binding control protein streptavidin – biophysical, small-molecule microarray, 635/667 nm fluorescence, artefact control for SMM compound annotation, primary screen (AID 1147); details: higher = more signal;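 also: signal reflects streptavidin binding to arrayed compounds as a control protein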
Sequence of Streptavidin (Streptomyces avidinii) (P22629 whole entry, looked up): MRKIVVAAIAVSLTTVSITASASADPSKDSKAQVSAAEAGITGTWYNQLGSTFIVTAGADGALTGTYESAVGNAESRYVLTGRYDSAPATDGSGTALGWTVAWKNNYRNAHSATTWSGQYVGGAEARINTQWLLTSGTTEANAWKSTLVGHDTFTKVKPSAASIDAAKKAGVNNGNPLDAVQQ

[7] = probe aInhba binding on compound microarray – biochemical, small-molecule microarray, 635/667 nm fluorescence, primary screen (AID 1148); details: higher = more signal;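 also: score merges 667nm spot fluorescence with signal-to-noise for antibody binding to printed compounds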
Torsin-1A (Homo sapiens) [8] = biological target: Torsin-1A (Homo sapiens) (UniProt O14656); test: TOR1A wild-type binding on microarray – cell lysate, small-molecule microarray, lysate, 635/667 nm, primary screen (AID 1149); details: COS7 hTOR1A-WT lysate, 635 nm fluorescence, higher = more signal
Sequence of Torsin-1A (Homo sapiens) (O14656 whole entry, looked up): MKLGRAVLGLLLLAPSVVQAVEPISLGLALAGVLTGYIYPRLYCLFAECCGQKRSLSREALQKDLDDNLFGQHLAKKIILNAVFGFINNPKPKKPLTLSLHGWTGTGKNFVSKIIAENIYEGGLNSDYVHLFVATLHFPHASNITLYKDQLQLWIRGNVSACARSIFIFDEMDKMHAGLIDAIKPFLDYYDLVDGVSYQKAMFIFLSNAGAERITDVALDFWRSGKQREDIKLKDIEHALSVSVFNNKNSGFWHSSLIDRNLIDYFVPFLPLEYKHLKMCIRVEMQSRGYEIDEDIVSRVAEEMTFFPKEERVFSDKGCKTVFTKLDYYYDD

Torsin-1A (Homo sapiens) [9] = biological target: Torsin-1A (Homo sapiens) (UniProt O14656); test: torsin A mutant lysate binding on microarrays – cell lysate, small-molecule microarray, COS7 lysate, 635/667 nm fluorescence, primary screen (AID 1150); details: COS7 hTOR1A mutant lysate, 635 nm fluorescence, higher = more signal;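 also: score pools 667 nm emission and signal to noise measuring lysate protein binding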
[10] = tested on: Sonic hedgehog protein (Shh); test: Sonic hedgehog microarray binding compounds – biochemical, small-molecule microarray, 635/667 nm fluorescence, primary screen (AID 1151); details: 635 nm fluorescence, higher = more signal;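 also: Shh protein binding to compounds spotted on small-molecule microarray slides; score combines spot fluorescence intensity with signal-to-noise across triplicate slides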
[11] = optical density shifts of acrAB sulA E. coli – strain DRC41, OD650, 48 h, E. coli filamentation inducer project, primary screen (AID 1152); details: higher = more signal, called active from +8 up or from −8 down;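 also: E. coli MC1000 strain DRC41 lacking acrAB efflux pump and sulA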
[12] = probe aLefty1 binding on compound microarray – biochemical, small-molecule microarray, 635/667 nm fluorescence, primary screen (AID 1153); details: higher = more signal;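 also: score merges spot fluorescence with signal-to-noise ratio from the scanned slide images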
[13] = plasmodial surface anion channel blockers, osmotic lysis – cell-based, P. falciparum Indochina, OD700, 1 h, primary screen (AID 1154); details: P. falciparum Indochina infected RBC osmotic lysis, higher = more signal, called active from +8 up or from −8 down
[14] = plasmodial surface anion channel blockers, osmotic lysis – cell-based, P. falciparum Indochina, OD700, 2 h, primary screen (AID 1155);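 also: lysis reports solute entry through the parasite surface anion channel PSAC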; details: P. falciparum Indochina infected erythrocytes, higher = more signal, called active from +8 up or from −8 down
[15] = changes in parasitized red cell lysis, either direction – P. falciparum Indochina, OD700, 3 h, PSAC antagonist project, primary screen (AID 1156); details: P. falciparum-infected erythrocytes, osmotic lysis, higher = more signal, called active from +8 up or from −8 down
[16] = plasmodial surface anion channel blockers, osmotic lysis – cell-based, P. falciparum Indochina, OD700, 18 h, primary screen (AID 1157); details: P. falciparum Indochina infected erythrocytes, osmotic lysis OD700, 18 h; higher = more signal, called active from +8 up or from −8 down
[17] = S6 kinase pathway phospho-S6 level changes – cell-based, A549, cytoblot, luminescence, serum-stimulated, primary screen (AID 1158); details: 5 h, higher = more signal;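 also: serum-stimulated A549 lung adenocarcinoma cells; signal is phosphorylated S6 detected by cytoblot immunostaining with HRP secondary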
[18] = biological target: NADPH oxidase 2 (Homo sapiens) (UniProt P04839); test: compounds shifting NOX2 Amplex Red fluorescence – cell-based, HEK293-NOX2, PMA-stimulated, NOX inhibitor project, primary screen (AID 1159); details: 45 min, higher = more signal, called active from +8 up or from −8 down; also: test concentration not given here
Sequence of NADPH oxidase 2 (Homo sapiens) (P04839 whole entry, looked up): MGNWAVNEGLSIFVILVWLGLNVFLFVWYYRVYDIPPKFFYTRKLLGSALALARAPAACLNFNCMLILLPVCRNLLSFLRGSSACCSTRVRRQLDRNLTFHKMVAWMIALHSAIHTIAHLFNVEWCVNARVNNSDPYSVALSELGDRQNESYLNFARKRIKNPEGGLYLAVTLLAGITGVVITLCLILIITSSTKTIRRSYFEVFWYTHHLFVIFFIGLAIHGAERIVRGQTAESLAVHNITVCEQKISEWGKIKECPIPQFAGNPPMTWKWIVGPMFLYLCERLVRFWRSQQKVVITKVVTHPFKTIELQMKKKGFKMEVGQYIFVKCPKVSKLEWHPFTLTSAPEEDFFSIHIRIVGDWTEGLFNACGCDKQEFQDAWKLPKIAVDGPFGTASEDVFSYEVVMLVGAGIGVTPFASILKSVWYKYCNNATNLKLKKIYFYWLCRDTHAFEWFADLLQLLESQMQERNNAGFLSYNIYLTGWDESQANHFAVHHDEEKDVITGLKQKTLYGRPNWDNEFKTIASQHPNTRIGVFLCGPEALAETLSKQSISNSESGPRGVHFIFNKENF

[19] = biological target: NADPH oxidase 4 (Homo sapiens) (UniProt Q9NPH5); test: compounds shifting NOX4 Amplex Red fluorescence – cell-based, HEK293-NOX4, tetracycline-induced, NOX inhibitor project, primary screen (AID 1160); details: HEK293-NOX4, Amplex Red H2O2 fluorescence, 45 min; higher = more signal, called active from +8 up or from −8 down
Sequence of NADPH oxidase 4 (Homo sapiens) (Q9NPH5 whole entry, looked up): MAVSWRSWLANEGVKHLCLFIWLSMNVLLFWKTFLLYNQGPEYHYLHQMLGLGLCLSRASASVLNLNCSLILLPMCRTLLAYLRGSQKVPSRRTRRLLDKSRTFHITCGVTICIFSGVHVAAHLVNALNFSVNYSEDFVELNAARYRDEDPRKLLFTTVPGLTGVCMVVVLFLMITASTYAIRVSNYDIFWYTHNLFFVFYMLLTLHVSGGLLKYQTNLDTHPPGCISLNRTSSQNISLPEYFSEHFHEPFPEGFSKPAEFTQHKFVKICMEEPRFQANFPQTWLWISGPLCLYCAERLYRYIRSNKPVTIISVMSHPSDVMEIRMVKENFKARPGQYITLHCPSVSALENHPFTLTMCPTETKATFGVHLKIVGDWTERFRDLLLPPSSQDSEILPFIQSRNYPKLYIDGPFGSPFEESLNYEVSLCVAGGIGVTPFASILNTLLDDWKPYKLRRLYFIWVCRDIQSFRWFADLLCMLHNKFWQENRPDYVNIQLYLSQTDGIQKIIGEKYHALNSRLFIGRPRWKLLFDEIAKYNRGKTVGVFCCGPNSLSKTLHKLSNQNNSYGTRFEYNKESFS

[20] = biological target: NADPH oxidase 5 (Homo sapiens) (UniProt Q96PH1); test: compounds shifting NOX5 Amplex Red fluorescence – cell-based, HEK293-NOX5, NOX inhibitor project, primary screen (AID 1161); details: HEK293-NOX5, ionomycin, 45 min, higher = more signal
Sequence of NADPH oxidase 5 (Homo sapiens) (Q96PH1 whole entry, looked up): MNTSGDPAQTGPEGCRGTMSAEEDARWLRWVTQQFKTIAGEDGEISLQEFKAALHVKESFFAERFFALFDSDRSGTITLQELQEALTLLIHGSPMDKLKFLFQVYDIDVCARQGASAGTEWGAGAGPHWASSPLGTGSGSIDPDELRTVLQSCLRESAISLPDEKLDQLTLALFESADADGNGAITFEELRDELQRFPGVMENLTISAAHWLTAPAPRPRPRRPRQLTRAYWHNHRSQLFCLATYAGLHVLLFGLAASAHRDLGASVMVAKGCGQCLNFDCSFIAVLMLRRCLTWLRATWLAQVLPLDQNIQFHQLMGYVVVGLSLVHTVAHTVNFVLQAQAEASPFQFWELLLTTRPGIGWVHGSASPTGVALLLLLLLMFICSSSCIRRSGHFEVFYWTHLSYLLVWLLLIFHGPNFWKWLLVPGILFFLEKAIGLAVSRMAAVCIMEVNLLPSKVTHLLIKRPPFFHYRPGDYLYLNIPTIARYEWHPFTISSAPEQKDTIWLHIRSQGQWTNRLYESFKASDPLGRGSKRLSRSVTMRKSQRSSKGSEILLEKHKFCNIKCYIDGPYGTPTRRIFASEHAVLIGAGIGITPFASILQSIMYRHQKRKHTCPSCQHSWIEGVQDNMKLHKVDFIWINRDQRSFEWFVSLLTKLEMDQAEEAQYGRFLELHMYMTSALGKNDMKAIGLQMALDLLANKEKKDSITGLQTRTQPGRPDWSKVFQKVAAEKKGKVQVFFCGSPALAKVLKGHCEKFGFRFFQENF

Compound	composite z-score [1]	z-score [2]	z-score [3]	z-score [4]	z-score [5]	composite z-score [6]	composite z-score [7]	composite z-score (Torsin-1A (Homo sapiens) [8])	composite z-score (Torsin-1A (Homo sapiens) [9])	composite z-score [10]	z-score [11]	composite z-score [12]	z-score [13]	z-score [14]	z-score [15]	z-score [16]	z-score [17]	z-score [18]	z-score [19]	z-score [20]
CCOC(=O)C[C@H]1[C@H](OC(=O)c2cc3ccccc3oc2=O)[C@@H](NC(=O)C2CCCCC2)c2cc(OCCCO)ccc2N1C(=O)c1ccccc1	-0.0359	-3.06 (inactive)	0.838 (inactive)	11 (active)	-1.65 (inactive)	0.191	-0.0245	0.046	0.159	0.705	1.67 (inactive)	-0.147	0.388 (inactive)	-0.269 (inactive)	0.342 (inactive)	-1.4 (inactive)	1.18	-0.341 (inactive)	0.609 (inactive)	0.305
COc1ccc(C(O)C2C=CC3C(=O)NC(=O)C3N2Nc2ccccn2)c2ccccc12 (stereo not given)	0.0373	1.04 (inactive)	-0.507 (inactive)	-0.133 (inactive)	0.214 (inactive)	-0.0105	-0.0791	0.239	-0.274	0.448	-1.07 (inactive)	-0.0625	0.496 (inactive)	0.437 (inactive)	-0.139 (inactive)	0.977 (inactive)	-0.841	-0.387 (inactive)	-3.5 (inactive)	-2.08
CC(C)C[C@@H]1NC(=O)[C@@H]2C[C@H](C(=O)NCCCCCN)[C@H](c3cccc(OCCO)c3)N2C1=O	0.794	-0.542 (inactive)	-1.64 (inactive)	0.0043 (inactive)	0.442 (inactive)	1.05	-0.0736	0.941	0.919	1.05	1.28 (inactive)	0.427	3.07 (inactive)	-0.74 (inactive)	1.1 (inactive)	-2 (inactive)	0.836	1.22 (inactive)	0.74 (inactive)	1.43
C=CCNC(=O)[C@H]1[C@@H]2C(=O)O[C@@H](c3ccccc3)[C@@H](c3ccccc3)N2[C@@H](c2ccc(O)cc2)[C@]12C(=O)N(C(=O)OCCOC)c1ccc(C#CCNC(N)=O)cc12	0.415	0.621 (inactive)	0.283 (inactive)	0.0736 (inactive)	-0.036 (inactive)	-0.231	0.223	0.181	-0.0483	1.55	-0.929 (inactive)	0.378	1.78 (inactive)	0.441 (inactive)	-0.627 (inactive)	0.0898 (inactive)	-0.272	1.28 (inactive)	0.291 (inactive)	0.383
CN(C)CCCCCCNC(=O)[C@@H]1C[C@@H]2C(=O)N[C@@H](CCCCN)C(=O)N2[C@@H]1c1cccc(OCCO)c1	1.97	-0.598 (inactive)	-1.19 (inactive)	-0.268 (inactive)	-0.199 (inactive)	3.03	1.57	3.29	3.11	1.92	-0.374 (inactive)	2.74	1.59 (inactive)	-0.644 (inactive)	0.0026 (inactive)	-2.47 (inactive)	1.51	0.853 (inactive)	0.7 (inactive)	1.95
COc1ccc(C(O)C2C=CC3C(=O)NC(=O)C3N2Nc2ccccn2)cc1 (stereo not given)	0.273	1.06 (inactive)	-0.727 (inactive)	-0.329 (inactive)	-0.239 (inactive)	-0.0335	0.0659	0.21	0.353	0.3	-0.416 (inactive)	0.0622	0.539 (inactive)	0.874 (inactive)	-0.079 (inactive)	0.778 (inactive)	-0.449	-0.755 (inactive)	-2.56 (inactive)	-1.99
CCOc1cc(C(O)C2C=CC3C(=O)N(c4ccccc4)C(=O)C3N2Nc2ccccc2)ccc1O (stereo not given)	-0.206	0.318 (inactive)	-0.802 (inactive)	2.15 (inactive)	0.838 (inactive)	0.0572	-0.128	-0.577	1.66	-0.14	-0.39 (inactive)	-0.103	6.39 (inactive)	1.31 (inactive)	-0.343 (inactive)	0.949 (inactive)	-0.883	-1.19 (inactive)	-1.37 (inactive)	-2.34
COc1cc2c(cc1OC)CN(C(=O)[C@H]1[C@@H]3C(=O)O[C@@H](c4ccccc4)[C@@H](c4ccccc4)N3[C@@H](c3ccc(O)cc3)[C@]13C(=O)Nc1ccc(C#CCNC(N)=O)cc13)CC2	0.438	-0.431 (inactive)	-1.68 (inactive)	-1.01 (inactive)	-0.638 (inactive)	-0.283	0.0357	0.437	0.0805	0.74	0.595 (inactive)	0.075	0.342 (inactive)	0.137 (inactive)	-0.518 (inactive)	0.335 (inactive)	0.152	0.47 (inactive)	0.732 (inactive)	0.56
C=CCN1C(=O)[C@@]2(O[C@@H](CCO)[C@H]([Si](C)(C)c3ccc(OC)cc3)[C@H]2C)c2cc(NC(=O)c3ccc(OC)cc3)ccc21	0.157	-6.5 (inactive)	-0.39 (inactive)	10.6 (active)	-1.6 (inactive)	0.15	-0.0221	0.214	0.373	1.64	-0.0564 (inactive)	-0.147	23.3 (active)	6.69 (inactive)	0.978 (inactive)	1.75 (inactive)	0.26	-3.81 (inactive)	-0.905 (inactive)	-0.695
CC(C)(C)OC(=O)CC[C@]12N=C(c3ccc(OCCCO)cc3)O[C@H]1c1ccccc1N(CCS(=O)(=O)c1ccccc1)C2=O	0.628	-2.91 (inactive)	-0.556 (inactive)	3.64 (inactive)	-1.42 (inactive)	0.579	0.0785	0.698	0.811	1.2	-1.59 (inactive)	0.447	32.2 (active)	28.5 (active)	4.08 (inactive)	8.71 (active)	-0.321	-0.859 (inactive)	1.12 (inactive)	-1.06
O=C1OCCC/C=C\[C@H]2OC34C=CCN(Cn5nnc6ccccc65)C(=O)[C@H]3N(CCO)C(=O)[C@@H]4C12 (stereo not given in full)	-0.212	-0.363 (inactive)	-2.05 (inactive)	-1.58 (inactive)	-0.713 (inactive)	-0.712	0.8	-2.75	-1.23	-0.533	1.8 (inactive)	0.16	1.55 (inactive)	0.299 (inactive)	0.292 (inactive)	0.335 (inactive)	1.64	1.41 (inactive)	0.409 (inactive)	1.92
COC(=O)[C@@]1(Cc2ccccc2)[C@H]2c3cc(C(=O)N4CCCC4)n(CC4CC4)c3C[C@H]2CN1C(=O)c1ccccc1	0.918	-3.64 (inactive)	0.798 (inactive)	0.587 (inactive)	0.847 (inactive)	0.907	1.06	0.256	0.0577	-0.151	-1.47 (inactive)	1.54	1.15 (inactive)	0.194 (inactive)	1.68 (inactive)	0.69 (inactive)	0.222	-0.295 (inactive)	-2.68 (inactive)	-2.49
COC(=O)c1c(CC[C@@H](CO)NC(=O)N[C@@H](C)Cn2cc(C3(O)CCCCC3)nn2)oc(C(C)=O)c1C(=O)OC	0.315	-2.63 (inactive)	-1.04 (inactive)	1.59 (inactive)	0.214 (inactive)	0.533	0.225	1.07	0.91	2.06	-0.244 (inactive)	-0.0984	5.47 (inactive)	-0.319 (inactive)	1.01 (inactive)	-1.01 (inactive)	0.813	-6.12 (inactive)	-2.61 (inactive)	-2.88
C=CC[C@]1(C(=O)NCCCOC)N=C(c2ccc(OCCCO)cc2)O[C@H]1c1ccccc1N=[N+]=[N-]	0.485	-2.57 (inactive)	-0.742 (inactive)	2.14 (inactive)	-1.5 (inactive)	1.39	0.611	0.0108	0.878	-0.477	0.239 (inactive)	0.479	33.6 (active)	32.2 (active)	3.35 (inactive)	8.48 (active)	-0.403	-1.06 (inactive)	1.33 (inactive)	-0.678
CCOC(=O)C[C@H]1[C@H](OC(=O)Cc2ccc3c(c2)OCO3)[C@@H](NC(=O)c2ccc(-c3ccccc3)cc2)c2cc(OCCCO)ccc2N1C(=O)c1ccc2ccccc2n1	0.317	-4.97 (inactive)	-0.157 (inactive)	4.93 (inactive)	-0.87 (inactive)	1.41	-0.231	-0.184	0.438	0.0508	1.55 (inactive)	-0.0536	8.44 (active)	0.67 (inactive)	-0.352 (inactive)	-0.258 (inactive)	2.85	-2.09 (inactive)	-1.28 (inactive)	-1.21
CN(C)C(=O)[C@@]1(Cc2ccccc2CN=[N+]=[N-])N=C(c2ccc(OCCCO)cc2)O[C@H]1c1ccccc1	0.522	-2.54 (inactive)	0.378 (inactive)	0.629 (inactive)	-0.524 (inactive)	-0.154	0.7	0.209	0.681	-0.221	0.381 (inactive)	1.18	20.9 (active)	5.46 (inactive)	1.59 (inactive)	1.45 (inactive)	-0.0813	-2.45 (inactive)	-0.0483 (inactive)	0.524

From PubChem BioAssay
